In the library only some 2.2% were active in any assay of this set; here they are far more common.
luminol inh ctr = counter-screen for Nox1 inhibitors: inhibitors of luminol chemiluminescence. HRP/luminol/H2O2 chemiluminescence counterscreen. inhibition, % at 6.7 µM. hit rate 0.4% among 16,000; note: reference of the scale not given here
NOTCH ag = agonists of NOTCH signaling. NOTCH signaling luciferase reporter cells, luminescence. activation, % at 2.5 µM. hit rate 0.4% among 15,000. AID 434982, 2010; in the data active = activation above about 2.2%
KOR antag MB = antagonists of human kappa opioid receptor OPRK1, Maybridge library; Kappa-type opioid receptor (Homo sapiens), P41145; OPRK1 cells, antagonist mode, fluorescence readout; inhibition, % at 9 µM; hit rate 0.4% among 16,000; in the data active = inhibition above about 50%
Nox1 inh = inhibitors of human NADPH oxidase 1 (Nox1); HT29 cells, luminol chemiluminescence ROS; hit rate 0.81% among 16,000; AID 1792, 2009; Q9Y5S8; inhibition, % at 6.7 µM
Target sequence (Q9Y5S8 whole entry, looked up): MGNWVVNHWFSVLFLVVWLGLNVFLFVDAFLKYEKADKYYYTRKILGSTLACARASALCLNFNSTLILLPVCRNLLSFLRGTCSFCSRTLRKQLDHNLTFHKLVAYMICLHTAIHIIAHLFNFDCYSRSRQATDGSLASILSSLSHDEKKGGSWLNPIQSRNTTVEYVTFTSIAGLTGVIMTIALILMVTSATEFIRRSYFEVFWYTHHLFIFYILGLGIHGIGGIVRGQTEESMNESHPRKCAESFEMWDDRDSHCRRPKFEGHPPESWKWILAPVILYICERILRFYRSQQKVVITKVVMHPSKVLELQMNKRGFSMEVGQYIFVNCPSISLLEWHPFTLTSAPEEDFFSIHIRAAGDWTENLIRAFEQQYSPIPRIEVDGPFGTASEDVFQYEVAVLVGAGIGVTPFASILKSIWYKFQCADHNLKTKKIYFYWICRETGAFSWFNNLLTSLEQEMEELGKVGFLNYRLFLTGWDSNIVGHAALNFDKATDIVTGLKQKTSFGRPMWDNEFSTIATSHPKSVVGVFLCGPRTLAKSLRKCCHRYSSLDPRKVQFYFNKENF
PME-1 Maybridge = inhibitors of human PME-1 in Maybridge library | Protein phosphatase methylesterase 1 (Homo sapiens), Q9Y570 | recombinant PME-1, FP-Rh probe fluorescence polarization | inhibition, % at 9 µM | hit rate 0.5% among 16,000 | AID 2291, 2010; in the data active = inhibition above about 30%
Active calls of the source: *; x = not tested or not shown. Cut-off read from the data, not from the text of the source, unless noted: active = inhibition above about 75%; inactive = the rest.

SMILES	luminol inh ctr	NOTCH ag	KOR antag MB	Nox1 inh	PME-1 Maybridge
Cc1cc(NNC(=O)c2ccccc2Cl)nc2c1c(C)nn2C	31	-1	-1	78*	7
CN(C)Nc1ccc([N+](=O)[O-])c(NN(C)C)c1C#N	63	-1	-21	81*	2
COC(=O)c1cccc(NC(=O)CC2C(=O)NCCN2C(=O)c2ccccc2)c1 (stereo not drawn)	-1	0	-12	-27	-4
COc1ccccc1NC(N)=S	1	4.8*	19	-50	-6
N#Cc1c(NCc2cccs2)ccc([N+](=O)[O-])c1NCc1cccs1	2	0	-20	-33	5
CCOc1cc(N2CCOCC2)c(OCC)cc1NS(=O)(=O)c1ccccc1	15	0	18	103*	17
C#CCSc1nc(C(OC)OC)ccc1C#N	-2	2	4	9	3
O=S(=O)(Nc1ccccc1N1CCOCC1)c1ccccc1	43	x	-16	20	5
CC(C)C(=O)NNc1nc2c(c(=O)n(C)c(=O)n2C)n1Cc1ccc(Cl)cc1	5	0	-9	100*	-1
O=[N+]([O-])/C=C/c1c(-c2ccc3ccccc3c2)[nH]c2ccccc12	3	0	-2	-55	-5
COC(=O)c1sccc1NC(=O)CC1C(=O)NCCN1C(=O)c1ccccc1 (stereo not drawn)	0	-1	4	-39	46*
O=[N+]([O-])/C=C/c1c2ccccc2cc2ccccc12	0	-1	72*	-46	-4
COC(=O)c1sccc1NC(=S)NCCN1CCNC1=O	99*	0	-5	20	5
N#Cc1cccnc1NNC(=O)COCC(=O)O	5	-1	83*	6	-63
O=[N+]([O-])c1c(Sc2ccccn2)sc(Sc2ccccn2)c1[N+](=O)[O-]	-1	-1	4	9	5
S=C(NCC1CC1)Nc1cccnc1	0	x	-16	-20	2
Nc1ccccc1SCc1cccc(Cl)c1F	-7	0	-22	-14	3
C=CC(=O)n1nccc1-c1sc(COc2cccc(Cl)c2)nc1C	3	0	-5	-62	-4
CCC(CO)NC(=S)Nc1ccsc1C(=O)OC (stereo not drawn)	5	-1	-8	-1	2
Nc1nc(-c2ccc3c(c2)OCO3)cc(C(F)(F)F)n1	-3	0	16	9	2
Cc1ccc(C(=O)OC2=CC(=O)c3ccccc3C2=O)cc1	8	0	-16	-54	6
COc1ccccc1NC(=S)NCCC(=O)O	2	1	0	-20	-6
CS(=O)(=NS(=O)(=O)c1ccc(Cl)cc1)c1ccccc1 (stereo not drawn)	12	0	8	2	41*
COC(=O)C1=C(Nc2ccccc2NC(=O)c2c(Cl)cccc2Cl)CSC1	9	0	-6	-13	0
CSC(=N)n1nc(SC)nc1N	-1	2.8*	-5	-39	0
CN(C)CCCNc1sc(-c2ccccn2)c([N+](=O)[O-])c1[N+](=O)[O-]	7	0	13	-9	65*
CCCCc1ncc(CO)[nH]1	-7	0	17	-10	4
O=C(Nc1ccc(OC(F)(F)F)cc1)Nc1nnc(C2CC2)s1	-4	0	-2	21	-22
